Assay results: the supplement of paper PMC6555819

Each sequence was assayed on PPARg:RXRa DBDmut IVT, anti-RXR (DBD mutation: RXRa K156A/R161A, NR concentration 270 nM, RXRa partner concentration 90 nM) (assay: PBM binding z-score (relative to random genomic background probes); higher = stronger binding; sequences stand for … in GC…GCGATTGACAGCGTAGAATGAAGG).
Method in brief: (§1)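 Binding buffer was PBS pH 7.4 with 2% milk, 0.02% Triton X-100, 1 mM DTT, 0.2 mg/mL BSA and 0.4 mg/ml salmon testes DNA. In it, ligand-free nuclear receptor dimers were incubated 1 h on custom Agilent 4×180K protein-binding microarrays carrying double-stranded probes. Antibodies against each partner (one per run) detected binding, and z-scores were calculated against random background probes after regression normalization of scanned fluorescence.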

| Sequence | PBM binding z-score |
| --- | --- |
| TATACAGGGTCAAAGGGCAGAGTACGAATGTCGA | 2.92 |
| CGTCCAAGGTCAAAGGTCAGGGAAGAGATGACGG | 3.65 |
| CAAACTAGGTCACCGGAAGGTCAAAGTTCGCATG | 8.66 |
| TAGCCTAGGTTATGCGGGCCAGTATAGTGTCGGC | 0.00744 |
| CCTACTGGGCCAAAAAGGCCATTGATGCCGATAA | 2.77 |
| CGAACTAGGTCAAAGGCCAGTGAAAGGCGACGTA | 7.82 |
| ATCTCTAGGTTAAAGTTCAGTGAATCCCGAGGAT | 4.45 |
| CCGACTGGGGCAAAGGTTACGATACTCAGTACGA | 4.56 |
| ACTCGGAGGACAGAGGTCAGAGCTACGCCAGTGA | 0.205 |
| CAAACTAGGTCACAGAGGTCAAAGTTCGTGCGTA | 8.27 |
| CCAGACAGGTGAAAGGTCACTCAGTCTGGTACGC | 2.78 |
| CAATCTAGGTCACAGAGGTCAAAGTCCGTGCGTA | 9.1 |
| ACTAGCAGGTCAAGGGTCACTCAAGATTAGTCCG | 4.43 |
| CATACACGGTCAGCTAGGCCAGAGTAGGGACGGC | -0.275 |
| GCTTCCGGGTCAAAGGTTATAGCATGAATAGAAT | 6.02 |
| TCAGATAGGTAAAGGTGAAAGTCGAACGATATGA | 2.81 |
| ATATGTAGGTCAGGGTCATTCAGAAAGTAGGGAA | 7.87 |
| CTAACTAGGTCACCGGAAGGTCAAAGTCCGCATG | 8.81 |
| CGTCCAAGGTCAGCAGGTGAGTGAAAGCGACGTG | 2.8 |
| TCTAGTAGGTCACGGAGGTCACACACGACGGGTA | 7.04 |

| Sequence | PBM binding z-score |
| --- | --- |
| TCATATAGGTAATAAAGGTGAAAGTCGGCATCTA | 3.99 |
| CAAAATAGGTCAAGGTCAAAGTCGGTTTGTGCCA | 7.7 |
| CGTCCAAGGTCAGCAGGTCAGAGAAAGCGACGTG | 3.52 |
| CGTCCAAGGTCAAAGGTCACTGAAGAGATGACGG | 4.24 |
| TCTAGTTGGTCACGGAGGTCACACGCGACGGGTA | 2.46 |
| TCATATAGGTTAAAGGTGAAAGTCGGTGTGGTAA | 6.74 |
| CAAACTAGGTCACGAGGTCAAAGTCCGCTTCCCG | 8.56 |
| CCTACTGGGCCAAGGTCTTTGATCAGTCAAAGCA | 3.2 |
| CGTCCAAGGTCAATGCTAGCTCAGTGAAAGCATT | 3.17 |
| CCTAGTGGGCCAAAGGTCATTGATTCCAATGCTC | 5.71 |
| CCTGCTAGGTCAAGGGTCAGCTAAAGCAGCTCGC | 4.08 |
| AGTCAAATTTCACTAGGTAACGTAAGATTCAGCT | 1.53 |
| ACTCGGAGGGCAAAGGTCAGAGCTACGCCAGTGA | 2.2 |
| GATACAGGGTCAGCTAGAGGTCAGAGTATGGAAA | 1.65 |
| AGAATGGGGTTAAGATCAGGGAAACAGAATACAT | 3.55 |
| TCATATAGGTAATCAGGTGAAAGTCCGTAAGTTA | 5.4 |
| CGTCCAAGGTCAAGGTCACTGAAAGAGACTCGAA | 3.94 |
| CGTCCAAGCTCAGCAGGTCAGTGAAAGCGACGTG | -0.243 |
| CGAACTAGGTCAAAGGACACTGAAAGGCGACGTA | 8.08 |

Each sequence was assayed on PPARg:RXRa IVT, anti-PPARg (NR concentration 270 nM, RXRa partner concentration 90 nM) in the same assay as above.
Method in brief: as §1

| Sequence | PBM binding z-score |
| --- | --- |
| TATACAGGGTCAAAGGGCAGAGTACGAATGTCGA | 5.52 |
| CGTCCAAGGTCAAAGGTCAGGGAAGAGATGACGG | 6.24 |
| CAAACTAGGTCACCGGAAGGTCAAAGTTCGCATG | 9.06 |
| TAGCCTAGGTTATGCGGGCCAGTATAGTGTCGGC | 0.945 |
| CCTACTGGGCCAAAAAGGCCATTGATGCCGATAA | 2.4 |
| CGAACTAGGTCAAAGGCCAGTGAAAGGCGACGTA | 8.38 |
| ATCTCTAGGTTAAAGTTCAGTGAATCCCGAGGAT | 5.47 |
| CCGACTGGGGCAAAGGTTACGATACTCAGTACGA | 6.38 |
| ACTCGGAGGACAGAGGTCAGAGCTACGCCAGTGA | 2.43 |
| CAAACTAGGTCACAGAGGTCAAAGTTCGTGCGTA | 8.9 |
| CCAGACAGGTGAAAGGTCACTCAGTCTGGTACGC | 5.19 |
| CAATCTAGGTCACAGAGGTCAAAGTCCGTGCGTA | 9.25 |
| ACTAGCAGGTCAAGGGTCACTCAAGATTAGTCCG | 6.12 |
| CATACACGGTCAGCTAGGCCAGAGTAGGGACGGC | 0.556 |
| GCTTCCGGGTCAAAGGTTATAGCATGAATAGAAT | 6.82 |
| TCAGATAGGTAAAGGTGAAAGTCGAACGATATGA | 2.22 |
| ATATGTAGGTCAGGGTCATTCAGAAAGTAGGGAA | 8.62 |
| CTAACTAGGTCACCGGAAGGTCAAAGTCCGCATG | 9.32 |
| CGTCCAAGGTCAGCAGGTGAGTGAAAGCGACGTG | 3 |
| TCTAGTAGGTCACGGAGGTCACACACGACGGGTA | 8.61 |

| Sequence | PBM binding z-score |
| --- | --- |
| TCATATAGGTAATAAAGGTGAAAGTCGGCATCTA | 3.74 |
| CAAAATAGGTCAAGGTCAAAGTCGGTTTGTGCCA | 8.26 |
| CGTCCAAGGTCAGCAGGTCAGAGAAAGCGACGTG | 3.72 |
| CGTCCAAGGTCAAAGGTCACTGAAGAGATGACGG | 6.37 |
| TCTAGTTGGTCACGGAGGTCACACGCGACGGGTA | 4.38 |
| TCATATAGGTTAAAGGTGAAAGTCGGTGTGGTAA | 6.73 |
| CAAACTAGGTCACGAGGTCAAAGTCCGCTTCCCG | 9.04 |
| CCTACTGGGCCAAGGTCTTTGATCAGTCAAAGCA | 3.33 |
| CGTCCAAGGTCAATGCTAGCTCAGTGAAAGCATT | 3.23 |
| CCTAGTGGGCCAAAGGTCATTGATTCCAATGCTC | 7.73 |
| CCTGCTAGGTCAAGGGTCAGCTAAAGCAGCTCGC | 5.78 |
| AGTCAAATTTCACTAGGTAACGTAAGATTCAGCT | 2.38 |
| ACTCGGAGGGCAAAGGTCAGAGCTACGCCAGTGA | 4.71 |
| GATACAGGGTCAGCTAGAGGTCAGAGTATGGAAA | 3.52 |
| AGAATGGGGTTAAGATCAGGGAAACAGAATACAT | 3.66 |
| TCATATAGGTAATCAGGTGAAAGTCCGTAAGTTA | 5.17 |
| CGTCCAAGGTCAAGGTCACTGAAAGAGACTCGAA | 5.37 |
| CGTCCAAGCTCAGCAGGTCAGTGAAAGCGACGTG | -0.249 |
| CGAACTAGGTCAAAGGACACTGAAAGGCGACGTA | 8.34 |
